According to PubChem BioAssay AID624415 (National Center for Advancing Translational Sciences (NCATS), 2012):
The whole screen tested about 390,000 compounds, of which about 60 (0.02%) were called active. Many of the other results were omitted from the sample, so actives are more common in it than they were. Unmarked numbers belong to inactive results. Cut-off read from the data, not from the text of the source: active = activity change below about -50%; inconclusive = between about -30% and that limit; inactive = weaker than that.

target: Mucolipin-1 (Homo sapiens) (UniProt Q9GZU1); test: qHTS for Inhibitors of the Human Mucolipin Transient Receptor Potential 1 (TRPML1); settings: TRPML1-inducible cells, Ca2+ dye fluorescence, FDSS; stronger effect = lower value; inhibition of EC80 agonist-evoked calcium signal;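 note: stimulus is agonist 54-4 at its EC80 concentration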
Sequence (Q9GZU1 whole entry, looked up, the tested form may be a part): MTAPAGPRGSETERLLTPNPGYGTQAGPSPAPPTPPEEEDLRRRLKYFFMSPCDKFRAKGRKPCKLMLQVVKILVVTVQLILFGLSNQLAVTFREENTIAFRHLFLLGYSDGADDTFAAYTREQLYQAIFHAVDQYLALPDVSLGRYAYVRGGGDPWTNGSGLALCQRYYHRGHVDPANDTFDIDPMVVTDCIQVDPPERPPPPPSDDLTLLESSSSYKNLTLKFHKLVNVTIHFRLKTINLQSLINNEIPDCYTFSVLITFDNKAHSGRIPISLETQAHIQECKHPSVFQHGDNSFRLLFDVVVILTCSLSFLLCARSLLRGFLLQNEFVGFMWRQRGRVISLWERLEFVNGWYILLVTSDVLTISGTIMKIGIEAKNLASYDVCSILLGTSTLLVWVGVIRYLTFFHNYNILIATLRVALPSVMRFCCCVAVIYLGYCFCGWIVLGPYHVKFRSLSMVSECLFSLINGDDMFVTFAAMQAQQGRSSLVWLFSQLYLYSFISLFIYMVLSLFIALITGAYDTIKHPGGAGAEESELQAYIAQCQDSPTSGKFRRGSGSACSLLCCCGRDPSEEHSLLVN
Description: Mutations of human Mucolipin transient receptor potential 1 (TRPML1) cause type IV mucolipidosis (ML4), a devastating neurodegenerative disease in young children. […] Currently, there is no treatment for ML4. […] Under physiological conditions, TRPMLs regulate membrane trafficking by transducing information about PI(3,5)P2 levels into changes in juxtaorganellar Ca2+, thereby triggering membrane fusion/fission events in the late endocytic pathways (endolysosomal trafficking). In addition, TRPML1 mediates release of Fe2+ from late endosomes and lysosomes, which is essential for cellular iron metabolism. Thus, impaired ion (Ca2+ and Fe2+) homeostasis underlies lysosomal dysfunction and ML4 phenotypes. In ML4 cells, the problem is twofold. First, defective Ca2+-dependent membrane trafficking due to TRPML1-deficiency causes accumulation of lipids and other bio-materials in the lysosome. The second strike comes from the lysosomal iron overload (due to impairment of TRPML1's Fe2+ conductivity), which converts the accumulated materials into the nondegradable (resistant to lysosomal degradation) lipofuscin (also called aging pigment) in the lysosome. Lipofuscin accumulation dramatically compromises the functions of lysosomes.
Niemann-Pick type C (NPC) disease is another lysosome storage disease (LSD) with severe neurodegeneration during the childhood. Currently, there is no cure for NPC. […] Thus, TRPML1 is likely to be an essential regulator of lysosome ion homeostasis. We specifically hypothesize that stimulating TRPML1's Fe2+/Ca2+ channel activity in the lysosome using synthetic agonists can alleviate neurodegeneration associated with ML4 or NPC.
To this end, a high throughput screen was developed in a miniaturized format to screen against the Molecular Libraries Small Molecule Repository (MLSMR) to find small molecules that act either as inhibitors or agonist against the TRPML1 channel.
NIH Chemical Genomics Center [NCGC]
NIH Molecular Libraries Probe Centers Network [MLPCN]
Assay Submitter (PI): Haoxing Xu, University of Michigan Ann Arbor
TRPML1-DL cells are dissociated from flasks, counted and, brought up to a density of 500,000 cells per mL of media containing a 1X Tet inducer. Using a Multidrop Combi, 3 uL of this cell solution is dispensed to each well of a 1536 TC treated, black, clear bottom hi base plate for a final cell density of 1,500 cells per well. The assay plates are incubated overnight (approximately 16 hours) at 37 degrees C and 5% CO2. Using a Multidrop Combi, 2 uL of ABD Ca8 no wash dye plus quencher is added to each well. The assay plates incubate at room temperature in the dark for 45-90 minutes. The assay plate is read on the FDSS using the following protocol: 10 second baseline read, 23 nL of compounds and controls are added using 1536 pintool, agonist read for 110 seconds, 1 uL EC80 addition (4 uM final 54-4 diluted in media), antagonist read for 110 seconds.
% is set by controls: 0 for no effect and ±100 for the full control effect.

| SMILES | activity change, negative = inhibition |
| --- | --- |
| Cc1ccc(CN(C(=O)c2ccccc2[N+](=O)[O-])c2ccccn2)cc1 | 3.72% |
| Cc1ccccc1OCc1nc2c3cnn(-c4ccccc4F)c3ncn2n1 | -5.46% |
| Cc1ccc(Nc2nc(N)nc(CN3CCN(Cc4ccccc4)CC3)n2)cc1Cl | -62.2% (active) |
| Cc1ccccc1C(=O)Nc1cc(C)c(O)c(-c2nc3ccccc3o2)c1 | -18.1% |
| COc1cccc(-c2nnc(SCC(=O)N3CCC(C)CC3)o2)c1 | 0.454% |
| Cc1cc(N2CCOCC2)nc2ccc(NC(=S)N3CCN(Cc4ccccc4)CC3)cc12 | -15.7% |
| CCCn1c(=N)c(C(=O)NCc2ccccc2)cc2c(=O)n3cccc(C)c3nc21 | -0.876% |
| COc1ccc(CNC(=O)c2cc3c(=O)[nH]c4ccccc4c3s2)cc1 | -6.35% |
| COc1ccc(Nc2ncc3c(n2)CCN(C(=O)OC(C)(C)C)C3)cc1 | -8.96% |
| O=C(COc1ccccc1)NCc1ccc2c(c1)CCN2C(=O)c1ccc(F)cc1 | 25.6% |
| CCC1=Nc2cc(C(=O)NCC(C)c3ccccc3)ccc2Sc2ccc(C)cc21 (stereo not given) | 12% |
| Cn1c(=O)c2c(nc(SCC(=O)Nc3ccc(F)cc3)n2Cc2ccc(Cl)cc2)n(C)c1=O | 3.84% |
| Cc1cc2c(cc3c(SCc4nc(-c5ccccc5)oc4C)nnc(C)n32)o1 | 11.7% |
| O=C(Nc1ccc(OC(F)(F)F)cc1)c1cc2c(=O)n3ccccc3nc2s1 | 9.57% |
| Cc1cc(O)c(C(c2ccccc2)N2CCN(c3ccccc3F)CC2)c(=O)n1Cc1ccco1 (stereo not given) | 19% |
| CCOC(=O)CSC1=Nc2ccccc2C2=NC(CCC(=O)NCc3ccc(F)cc3)C(=O)N12 (stereo not given) | -10.5% |
| COC(=O)c1ccccc1NC(=O)Cn1c(=O)n(-c2cccc(C(F)(F)F)c2)c(=O)c2c(C)c(C)sc21 | -25.8% |
| CC(C)c1ccc(NC(=O)c2ccc3c(O)c(S(=O)(=O)c4ccccc4)c(=O)[nH]c3c2)cc1 | 8.74% |
| COc1ccc(Cl)cc1S(=O)(=O)Nc1cccc(C(=O)O)c1 | -0.499% |
| Cc1ccccc1NC(=O)Cn1c(=O)n(CCc2ccccc2)c(=O)c2ccccc21 | -6.8% |
| COc1cccc(NC(=O)c2csnn2)c1 | -5.21% |
| COc1ccccc1-n1c(-c2ccc(C)cc2)cn2c3c(=O)n(C)c(=O)n(C)c3nc12 | -8.58% |
| O=C(O)c1ccc(Nc2nc(-c3ccccc3)c3cc(Br)ccc3n2)cc1 | 16.7% |
| Cc1cccc(C(=O)Nc2ccc(-c3nc4ncccc4o3)cc2C)c1 | -6.3% |
| Cn1c(=O)c(=O)n(C)c2cc(NC(=O)c3ccccc3Br)ccc21 | 18.3% |
| Cc1ccc(S(=O)(=O)N(CC(=O)Nc2ccc(Cl)cc2Cl)c2ccccc2C)cc1 | 59.9% |
| COc1ccccc1-c1ccnc2[nH]n(-c3ccccc3)c(=O)c12 | -0.876% |
| COc1ccc(Cl)cc1NC(=O)Cn1c(=O)c2ccccc2n2nncc12 | 11.3% |

| SMILES | activity change, negative = inhibition |
| --- | --- |
| COc1ccc2c(c1)Cc1sc(NC(=O)c3ccccc3Br)nc1-2 | -10.7% |
| CCOC(=O)c1cccc(NS(=O)(=O)c2cc(-c3cnc(C)o3)ccc2OC)c1 | 21% |
| Cc1c(C(=O)N2CCCC2)oc2c1-c1nn(CC(=O)NCc3ccc(OC(C)C)cc3)cc1CC2 | 30.2% |
| COc1ccc(C2CC(=O)N(Cc3ccccc3C)c3c2c(C)nn3-c2nc(C)cc(C)n2)c(OC)c1 (stereo not given) | 35.7% |
| CCc1ccc2ncc3c(-c4ccc(C)cc4)nn(CC(=O)NCc4ccccc4)c3c2c1 | 1.33% |
| CCn1cc2nc(SCc3ccccc3Cl)n(CCc3ccccc3)c(=O)c2n1 | -16.2% |
| CCCS(=O)(=O)c1c(Nc2ccccc2C)sc(C(=O)c2ccccc2)c1N | 6.08% |
| COC(=O)c1ccc(-c2nc3cc(NC(C)=O)ccc3o2)cc1 | 12.1% |
| CCOc1ccc(-c2cc3c(=O)n(CC(=O)NCc4ccc(OC)cc4)ccn3n2)cc1 | 14.1% |
| Cc1ccc(NC(=O)CSc2nc3c([nH]c4ccccc43)c(=O)n2-c2ccccc2)cc1Cl | -8.82% |
| Cc1cccc(Cn2c(SCc3ccc(C(=O)N4CCC(C)CC4)cc3)nc3ccncc32)c1 | 10.3% |
| COc1cccc(CNC(=O)CCc2nc(-c3ccc(C)cc3)no2)c1 | 15.3% |
| Cc1ccc(-c2cnc(C3CC3)o2)cc1S(=O)(=O)Nc1cccc(C)c1C | 5.77% |
| CN1CCN(/[N+]([O-])=N/Oc2ccc([N+](=O)[O-])cc2[N+](=O)[O-])CC1 | -8.85% |
| Cc1ccc(Nc2c(-c3ccc(N(C)C)cc3)nc3nc[nH]n23)cc1 | -8.37% |
| COC(=O)CCc1ccccc1S(=O)(=O)N(CCC(=O)OC)Cc1ccccc1 | -2.45% |
| CCC(=O)N1CCc2cc(Br)cc(S(=O)(=O)CCC(=O)N3CCN(c4ccc(F)cc4)CC3)c21 | -21.4% |
| COc1ccc(NC(=O)CSc2nnc(-c3nnn(-c4ccc(F)cc4)c3C)o2)cc1 | 30.2% |
| CCOc1ccccc1CNC(=O)c1cnc2c(-c3ccc(OCC)c(OCC)c3)c(C)nn2c1C | -5.19% |
| CSc1nc(=O)c2c(n1C)NC(=O)CC2c1ccccc1OC(C)C (stereo not given) | -8.74% |
| COc1cc(NC(=O)Cn2nc(-c3ccc(C)c(C)c3)ccc2=O)cc(OC)c1 | -17.3% |
| Cc1ccc2cccc(NC(=O)C(C)Oc3ccc(C)c(C)c3)c2n1 (stereo not given) | -1.63% |
| COc1ccc(NC(=O)c2cc3cc(C)ccc3n2C)cc1 | -10.1% |
| COC(=O)CC1Oc2ccccc2-n2cc(-c3ccccc3)nc21 (stereo not given) | 4.04% |
| CCOC(=O)c1ccc(-c2ccc(/C=C(\C#N)C(=O)Nc3ccc(OCC)cc3)o2)cc1 | 10.3% |
| Cc1ccc(-c2nn3c(=O)cc(CN4CCN(C(=O)Nc5cccc(C(F)(F)F)c5)CC4)nc3s2)cc1 | -11.5% |
| COc1ccc(NC(=O)C2CCCN(S(=O)(=O)c3c(C)[nH]c(=O)[nH]c3=O)C2)c(OC)c1 (stereo not given) | -13.7% |
